These results are taken from PubChem BioAssay AID434989 (The Scripps Research Institute Molecular Screening Center, 2010).

The whole screen tested about 330,000 compounds, of which about 1,400 (0.42%) were called active. Shown is part of a subset that was picked to be rich in actives. Values without a mark were called inactive.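 How the source made its calls: active means inhibition above its plate's threshold, mean inhibition of all tested compounds on the plate plus 3 SD (cut at about 37% in these data); inactive means the rest.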

The target in this test is Orexin/Hypocretin receptor type 1 (Homo sapiens) (UniProt O43613). In words: blockers of orexin-A calcium signaling via HCRTR1 – fluorescence, CHO/OX1R cells, Fluo-8 calcium, primary screen (AID 434989).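 Further: 0% = orexin A challenge wells and 100% = SB-334867-A antagonist wells.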 As to conditions: Fluo-8 calcium fluorescence, at 5 µM, active compounds read high.
Sequence of Orexin/Hypocretin receptor type 1 (Homo sapiens) (O43613 whole entry, looked up): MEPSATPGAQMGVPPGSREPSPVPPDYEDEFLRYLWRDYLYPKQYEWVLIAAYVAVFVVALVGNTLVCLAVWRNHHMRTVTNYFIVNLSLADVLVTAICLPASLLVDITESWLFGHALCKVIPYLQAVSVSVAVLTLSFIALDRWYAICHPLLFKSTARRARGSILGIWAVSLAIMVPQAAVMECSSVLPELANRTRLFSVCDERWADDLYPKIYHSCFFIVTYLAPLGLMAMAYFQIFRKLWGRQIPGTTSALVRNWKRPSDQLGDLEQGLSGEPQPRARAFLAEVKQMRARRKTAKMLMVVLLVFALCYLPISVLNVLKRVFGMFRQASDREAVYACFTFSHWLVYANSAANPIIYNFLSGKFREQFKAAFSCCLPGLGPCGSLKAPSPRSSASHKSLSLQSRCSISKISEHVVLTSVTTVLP
The inhibition is the drop in the measured response relative to a control, in per cent. Take `CC(C)(C)OC(=O)C[C@@H]1C/C=C\C[C@@H](CC(=O)N[C@H](CO)Cc2ccccc2)C(=O)NCCOC1=O`: the inhibition is 2.53%.
The same measure for `FC(F)(F)C1CCCN(c2nsc3ccccc23)C1` (configuration not stated): 46.1% (active).
Turning to `COc1cccc(CC(=O)OCC(=O)NCc2ccc3c(c2)OCO3)c1`, the inhibition was -9.44%.
On to `CN(C)C(=O)CCc1ccc2c3c([nH]c2c1)[C@]1(CCC2CCCC2)[C@@H](C(=O)N2CCOCC2)C[C@H](CC(=O)NCc2ccco2)C(=O)N1CC3`, for which the inhibition was -19.7%.
To `COc1ccc(CNC(=O)C[C@H]2C[C@H](C(=O)N3CCOCC3)[C@@]3(C)c4[nH]c5cc(CCC(=O)N(C)C)ccc5c4CCN3C2=O)cc1OC` belongs -8.18%; to `Cc1cc2nc3c(=O)n(Cc4ccccc4)c(=O)[nH]c3nc2cc1N`, 54.6% (active); to `COc1ccc(CNC(=O)C[C@H]2C[C@H](C(=O)N3CCOCC3)[C@@]3(CCC4CCCC4)c4[nH]c5ccc(Cl)cc5c4CCN3C2=O)cc1OC`, 19.8%.
For the molecule `CC(=O)Nc1ccc(S(=O)(=O)NCC(=O)OCC(=O)c2ccc[nH]2)cc1`, the inhibition is -2.13%.
To `O=C(COC(=O)C1CCCO1)Nc1nc(-c2ccc(F)cc2)cs1` (configuration not stated) belongs -7.58%.
To `COC(=O)[C@]1(Cc2ccccc2)N[C@H](CN(C)S(=O)(=O)c2ccc(OC(F)(F)F)cc2)[C@@H]2C(=O)N(Cc3ccccc3)C(=O)[C@@H]21` belongs -14.3%; to `C=CC[C@H](CC(=O)OC(C)(C)C)C(=O)OC[C@H]1CCCN1C(=O)[C@H](CC=C)CC(=O)N(CCO)Cc1ccccc1`, -15.6%.
The same measure for `O=C1c2ccccc2C(=O)N1c1cccc2ccccc12`: -17%.
For `C/C=C/c1ccc(OCC(=O)NNC(=O)CN(C)S(=O)(=O)c2ccc(C)cc2)c(OC)c1`, the inhibition is -47.6%.
As for `COc1ccc(NC(=O)/C(Cl)=C(/Cl)S(=O)Cc2ccc(C)cc2)cn1` (configuration not stated), the inhibition is 47.5% (active).
To `CCN(CC)C(=O)[C@H]1CC(CC(=O)NCc2ccco2)C(=O)N2CCc3c([nH]c4ccccc34)[C@]12C` (some centres not stated) belongs -11.1%.
For `O=C1CCC/C=C/C[C@@H](CC(=O)N(CCO)Cc2ccccc2)C(=O)NC[C@H](c2ccccc2)O1`, the inhibition is -18%.
The same measure for `Cn1nnnc1SCC(=O)Nc1nc2ccccc2s1`: -5.36%.
To `Cc1cc(-c2ccc(C)c(S(=O)(=O)NC(C)Cc3ccco3)c2)on1` (configuration not stated) belongs 59.1% (active); to `O=C1/C(=C\c2ccsc2)NC(=S)N1c1ccccc1`, -19.5%; to `NS(=O)(=O)c1cccc(NC(=O)COC(=O)c2cc([N+](=O)[O-])ccc2N2CCCC2)c1`, -7.78%.
Take `O=C(CC1SCCNC1=O)Nc1ccc(Cl)c(Cl)c1` (configuration not stated): the inhibition is -14.2%.
The same measure for `O=C(Nc1ccc(C(=O)N2CCCCC2)cc1)c1cccc([N+](=O)[O-])c1`: 1.86%; for `CC(=O)c1c(C)[nH]c(C(=O)COC(=O)c2cccc(S(=O)(=O)N(C)c3ccccc3)c2)c1C`: 63.5% (active); for `CCNC(=O)CSc1nc(-c2ccccc2)cs1`: 4.28%.
The same measure for `CCOc1ccc(NC(=O)NNC(=O)c2ccc(Cl)cc2Cl)cc1`: -32.5%; for `CC(C)(C)c1ccc(/C=C/C(=O)Nc2ncccn2)cc1`: -7.7%; for `Cc1nn(-c2ccccc2)nc1C(=O)OCC(=O)N1CCCCC1C` (configuration not stated): -14.9%.
The same measure for `O=C(O)CC1=C(Nc2ccccc2)C(=O)N(c2ccccc2)C1c1ccc(Cl)cc1` (configuration not stated): -21.1%; for `Oc1c(Cl)cc(Cl)c(Cl)c1Cc1c(O)c(Cl)cc(Cl)c1Cl`: 42.3% (active).
`Cc1ccccc1S(=O)(=O)N1[C@@H](c2cccc(Cl)c2)C(C(=O)O)=CC[C@H]1c1ccc(Cl)cc1`: the inhibition is 52.1% (active).
In the case of `CC(C)N(C(=O)[C@H]1C[C@H](CC(=O)NC(C)(C)C)C(=O)N2CCc3c([nH]c4ccc(Cl)cc34)[C@]12C)C(C)C`, the inhibition was -33.8%.
As for `COC(=O)c1ccc(/C=C/c2c(-c3ccc(OC)cc3)sc3ccccc23)cc1`, the inhibition was -6.38%.
`C=CC[C@H](CC(=O)NCCO)C(=O)N[C@@H](COC(=O)[C@@H](CC=C)Cc1ccc(F)cc1)Cc1c[nH]c2ccccc12`: the inhibition was -17.6%.
The same measure for `O=C(Cn1ccc2cc(S(=O)(=O)N3CCCC3)ccc21)NCc1ccccc1`: -25.5%.
The same measure for `O=C(NC(=S)Nc1ccc(Br)cc1F)C1CCCCC1`: 0.61%.
On to `O=c1c2ccccc2nc2n1C(CSCc1ccccc1)CS2` (configuration not stated), for which the inhibition is -3.31%.
Take `CCc1ccccc1NC(=O)c1ccc2snnc2c1`: the inhibition was -1.72%.
As for `O=C(Nc1ccc2ccccc2c1)Nc1ccc2snnc2c1`, the inhibition is 41.4% (active).
Take `COc1ccc(NS(=O)(=O)c2ccc(NC(=S)NC(=O)CC(C)C)cc2)cc1`: the inhibition is 50.3% (active).
To `Cc1cc(C(=O)NC2CCCc3c2cnn3-c2cccc(C)c2C)c(C)o1` (configuration not stated) belongs 26.6%; to `O=C(/C=C/c1ccc(Cl)c([N+](=O)[O-])c1)c1ccc(O)cc1`, -19.1%.
For `CCN([C@H](CO)C(C)C)S(=O)(=O)c1ccccc1Br`, the inhibition was 1.51%.
To `Cc1ccc(S(=O)(=O)NCC(=O)NNC(=O)c2ccc(Br)cc2)cc1C` belongs -11.2%; to `CCOC(=O)N1CCN(C(=O)C2CCN(c3ncnc4c3sc3cccc(F)c34)CC2)CC1`, 65.7% (active); to `COc1ccccc1NC(=O)COC(=O)CNC(=O)C1CCCCC1`, -0.83%.
Turning to `C[C@H](CO)N1C[C@H](C)[C@@H](CN(C)Cc2ccc(-c3ccccc3)cc2)Oc2ccc(NC(=O)Cn3cnnn3)cc2C1=O`, the inhibition is -7.92%.
The same measure for `Cc1ccc(C(=O)OCc2nc(N)nc(Nc3ccccc3C)n2)cc1`: -15.1%; for `CCOC(=O)N1CCN(C(=O)C2CCN(S(=O)(=O)c3cc(Cl)ccc3OCC)CC2)CC1`: -21.5%; for `COc1ccc2[nH]c3c(c2c1)CCN1C(=O)C(CC(=O)NCCCN(C)C)C[C@H](C(=O)N2CCOCC2)[C@@]31CCC1CCCC1` (some centres not stated): -21.8%.
The same measure for `Nc1nc(COC(=O)CCC(=O)c2ccc(Cl)cc2)nc(Nc2ccccc2)n1`: 67.8% (active); for `Cc1ccc(S(=O)(=O)N2CCN(c3ncnc4ccccc34)CC2)cc1`: 38.9%; for `CC(=O)c1ccc(NC(=S)NC(=O)CC(C)C)cc1`: 3.22%.
